Measurements reported in PubChem BioAssay AID1986 (Sanford-Burnham Center for Chemical Genomics, 2009).
About 890 (0.31%) of roughly 290,000 compounds were called active. No stated cut-off is given here; in the data, active means inhibition mostly above about 52% (no sharp cut-off); inactive means mostly below about 76%. This excerpt belongs to a sample that is enriched for actives.

Experiment: cell-free HIV fusion peptide-binding blockers – biochemical, uHTS, fluorescence dequenching, primary screen (AID 1986)
Conditions: 30 min, stronger effect = higher value
[1] = measured here: repeat confirmation average inhibition, at 18.6 µM

Row | SMILES | inhibition (at 20 µM) | inhibition [1] [%]
1 | O=C1NC(=S)S/C1=C\C=C\c1ccc([N+](=O)[O-])o1 | 56.6% (active) | –
2 | COc1cc(OC)cc(C(=O)n2nc(C)cc2C)c1 | -0.7% (inactive) | –
3 | O=c1cc2oc3cc(O)c(O)cc3c(-c3ccccc3O)c-2cc1O | 148% (inactive) | –
4 | Cc1ccc(/C=C2\Oc3c(ccc(O)c3CN3CCN(CCO)CC3)C2=O)cc1 | 35.2% (inactive) | –
5 | Cc1cc(C2C(C#N)=C(N)SC(N)=C2C#N)c(C)s1 | 51.9% (active) | 68.2
6 | O=C(O)CCCNc1cc(N2CCC3(CC2)OCCO3)c2noc3c2c1C(=O)c1ccccc1-3 | 58.7% (active) | –
7 | CN(C)CCCNS(=O)(=O)c1ccc(N2CCC(c3ccc(Cl)cc3)=N2)cc1 | -4.9% (inactive) | –
8 | O=Cc1cn(CCC(=O)O)nc1-c1cccc(Br)c1 | 1.1% (inactive) | –
9 | O=c1ccc(C(F)(F)F)cn1Cc1cc(=O)n2cc(Br)ccc2n1 | 1.6% (inactive) | –
10 | Cc1ccc(-c2c(C(=O)Nc3ccccc3C)c(C)[nH]c(=S)c2C#N)o1 | 33.1% (inactive) | –
11 | N#Cc1c(-c2ccco2)cc(-c2ccccc2)[nH]c1=O | 50.8% (inactive) | 12.4
12 | CCn1c(SCC(=O)Nc2cc(C)on2)nnc1-c1ccc(S(=O)(=O)N2CCN(C)CC2)cc1 | -2.9% (inactive) | –
13 | O=C(CN1CCN(c2ccccc2)CC1)N1CCc2[nH]c3ccccc3c2C1 | 2% (inactive) | –
14 | Cc1ccc(CNCc2ccc3c(c2)OCO3)c(C)c1 | -1.9% (inactive) | –
15 | CCc1ccc[n+](-c2[nH]c(=O)sc2/C=N/NC([S-])=Nc2ccccc2)c1 | 57% (active) | –
16 | O=C1NC(=Nc2ccc(O)cc2)S/C1=C\C=C\c1ccco1 | 41.3% (inactive) | –
17 | COC(=O)Nc1nnc(-c2ccccc2Cl)s1 | -1.6% (inactive) | –
18 | O=C(N/N=C/c1ccncc1)c1cc(C2CC2)nc2ccccc12 | -0.8% (inactive) | –
19 | Cc1cc(-c2csc(NC(=O)c3ccc(C#N)cc3)n2)c(C)n1Cc1ccccc1 | 15.9% (inactive) | –
20 | Cc1oc2cc([N+](=O)[O-])c(O)c([N+](=O)[O-])c2c1C(=O)c1ccc(Cl)cc1 | 19.8% (inactive) | –
21 | Cc1ccccc1/C=C1\SC(=S)N(/N=C/c2cc([N+](=O)[O-])ccc2O)C1=O | 26.8% (inactive) | –
22 | Nc1c(C(=O)NCC2CCCO2)sc2nc3c(c(-c4ccco4)c12)CC/C3=C\c1ccco1 (stereo not drawn) | 64.6% (active) | –

Row | SMILES | inhibition (at 20 µM) | inhibition [1] [%]
23 | CCOC(=O)c1ccc(N=Nc2c(C)c(C#N)c(O)[nH]c2=O)cc1 | 4.3% (inactive) | –
24 | CC1(C)CC(=O)C2=C(C1)N(c1ccc(F)cc1)C(=O)C2(NC(=O)c1ccccc1)C(F)(F)F (stereo not drawn) | -0.9% (inactive) | –
25 | Cc1[nH]n(-c2ncc(-c3ccccc3)s2)c(=O)c1C(c1ccc(Br)cc1)C(C#N)C#N (stereo not drawn) | 57.3% (inactive) | 40.9
26 | CC(C)OC(=O)CSc1nc(C(C)C)nc2ccccc12 | 1.3% (inactive) | –
27 | COCCNC(=S)N1CCN(c2cccc(C(F)(F)F)c2)CC1 | -0.5% (inactive) | –
28 | CCC(C)NC(=O)C1CCC(CNS(=O)(=O)c2ccccc2)CC1 (stereo not drawn) | -0.4% (inactive) | –
29 | O=C(Nc1nnc(-c2ccco2)s1)C1CCCCC1 | 2.3% (inactive) | –
30 | COc1ccc2cc(CCNS(=O)(=O)c3c(C)cc(C)cc3C)c(=O)[nH]c2c1 | -1.1% (inactive) | –
31 | COc1cc(/C=C2/C(=O)ON=C2c2ccccc2)ccc1O | 10.6% (inactive) | –
32 | CC1C/C(=C/c2ccncc2)C(=O)/C(=C/c2ccncc2)C1 (stereo not drawn) | 1.9% (inactive) | –
33 | Cc1cc(NC(=O)OC2CCCCC2)ccc1[N+](=O)[O-] | -1.3% (inactive) | –
34 | COc1ccccc1N=Nc1c(O)[nH]c2ccc(Br)cc12 | 74.7% (active) | 70.2
35 | O=C(NC1CCCC1)C(c1ccncc1)N(C(=O)c1csnn1)c1ccc(F)cc1 (stereo not drawn) | 0.5% (inactive) | –
36 | COc1ccc(/C=c2\sc3nc(-c4ccccc4OC)nn3c2=O)c(OC)c1 | 11.2% (inactive) | –
37 | O=C(O)COc1ccccc1C(Nc1cccnc1)c1cc(Cl)c2cccnc2c1O (stereo not drawn) | 77.6% (active) | –
38 | O=c1c(-c2nc3ccccc3o2)c2oc3ccccc3n2c2ccccc12 | -2.3% (inactive) | –
39 | Oc1sc(C=Nc2ccc(F)cc2)c2ccccc12 | 55% (inactive) | 23
40 | COc1c(Br)cc(Br)cc1/C=N/NC(=O)c1ccncc1 | -1% (inactive) | –
41 | CCOC(=O)c1c(-c2ccc(OC)cc2)csc1/N=C/C1C(=O)CCCC1=O | 52.3% (inactive) | 2.2
42 | CN(C)c1cccc(C(=O)NNC(=S)NC2CC3CCC2C3)c1 (stereo not drawn) | -1.9% (inactive) | –
43 | Cc1cccc(C)c1OCc1cc(C(=O)NCc2ccc(Cl)s2)no1 | 0.7% (inactive) | –
44 | CC(=O)NS(=O)(=O)c1ccc(N=c2ssc3c2-c2cc(C)c(C)cc2NC3(C)C)cc1 | 51.7% (inactive) | 11.3

Row | SMILES | inhibition (at 20 µM) | inhibition [1] [%]
45 | O=c1cc(O)c2sc(Nc3ccc(F)c(Cl)c3)nc2[nH]1 | 51.4% (active) | –
46 | C=CCOc1ccc(C2/C(=C(\O)c3ccc4c(c3)OCCO4)C(=O)C(=O)N2CCCN2CCOCC2)cc1 (stereo not drawn) | -1.6% (inactive) | –
47 | O=C(Nc1nccs1)c1cc(S(=O)(=O)N2CCCCC2)ccc1Cl | -1.5% (inactive) | –
48 | CCOC(=O)c1c(C)[nH]c(C(=O)COC(=O)CCSc2ccccc2)c1C | 0.3% (inactive) | –
49 | O=C(O)CN1C(=O)/C(=C\c2cc([N+](=O)[O-])ccc2OCc2ccccc2Cl)SC1=S | 68.9% (active) | –
50 | O=C(N/N=C/c1cccc([N+](=O)[O-])c1)c1cc(-c2ccc3c4c(cccc24)CC3)n[nH]1 | -6.3% (inactive) | –
51 | O=C1c2cccc3c(N4CCCCC4)ccc(c23)C(=O)N1c1ccccc1O | 100% (active) | –
52 | COc1ccc(S(=O)(=O)/N=C2/NC(=O)/C(=C\c3cc(OC)c(OC)cc3[N+](=O)[O-])S2)cc1 | 27.4% (inactive) | –
53 | CC(=O)c1ccc(NC(=O)CCCN2C(=O)/C(=C/C(C)=C/c3ccccc3)SC2=S)cc1 | 3.3% (inactive) | –
54 | Cc1ccc2c(c1)S/C(=C/c1ccc[n+](C)c1)N2CCO | -0.9% (inactive) | –
55 | CCN(CC)C(=O)Cn1c(C)c(/C=C/c2cc[n+](C)cc2)c2ccccc21 | 115% (active) | 54.5
56 | O=C1C=C(N2CCCCCC2)C2(CCCCC2)O1 | 0.8% (inactive) | –
57 | O=C(O)C(c1ccccc1)N1C(=O)/C(=C\c2ccc(-c3cccc(Cl)c3)o2)SC1=S (stereo not drawn) | 91.2% (active) | 120
58 | N#C/C(=C\c1ccc(N2CCOCC2)o1)C(=O)N1CCOCC1 | 53.5% (active) | 83.9
59 | Cc1ccc(C)c(C(=O)CSc2nc3ccccc3c(=O)[nH]2)c1 | 1.9% (inactive) | –
60 | C/C=C(\C)CN1CCN(c2ccccc2F)CC1 | -0.4% (inactive) | –
61 | CCOC(=O)N/N=C/c1ccc(OCCSc2ccc(Cl)cc2)c(OC)c1 | 6.5% (inactive) | –
62 | Cc1ccc(/C=C2/NC(=O)N(Cc3ccccc3)C2=O)s1 | 36.8% (inactive) | –
63 | COc1ccc(Nc2nc3ccccc3nc2NS(=O)(=O)c2cccs2)cc1 | 45.5% (inactive) | –
64 | COc1ccc(C(C)=O)cc1CSc1nc2cc(C(=O)O)ccc2c(=O)n1Cc1ccccc1 | 62.4% (active) | –
65 | CCN(CC)C(=O)Cn1cc(S(=O)(=O)CC(=O)Nc2cc(OC)ccc2OC)c2ccccc21 | -1.7% (inactive) | –
66 | Cc1ccc(S(=O)(=O)c2cc3c(=O)n4ccccc4nc3n(CCc3ccccc3)c2=N)cc1 | 25% (inactive) | –

Row | SMILES | inhibition (at 20 µM) | inhibition [1] [%]
67 | COc1cccc(N=C2NC(=O)/C(=C/c3cc([N+](=O)[O-])ccc3O)S2)c1 | 64.2% (inactive) | 33
68 | COc1ccccc1C(NC(C)=O)c1cc(Cl)c2cccnc2c1O (stereo not drawn) | -2.4% (inactive) | –
69 | CN(Cc1cc(=O)n2ccsc2n1)Cc1nc2ccccc2c(=O)[nH]1 | -1.5% (inactive) | –
70 | C#CCN1C(=O)S/C(=C\c2ccc(-c3ccc(Cl)c(C(=O)O)c3)o2)C1=O | 18.9% (inactive) | –
71 | Oc1[nH]c2ccc(Br)cc2c1N=Nc1ccc(F)cc1 | 164% (inactive) | –
72 | COc1cc(/C=C2/SC(=O)NC2=O)ccc1Oc1ccc([N+](=O)[O-])cc1[N+](=O)[O-] | 74.1% (inactive) | 9.9
73 | Cn1nc(C(F)(F)F)cc1-c1ccc(/C=C(\C#N)C(=O)c2ccccc2)s1 | 92% (active) | 179
74 | Cc1ccc(/C=C2\SC(=S)N(/N=C/c3cc([N+](=O)[O-])ccc3O)C2=O)o1 | 82.2% (active) | –
75 | COc1cc(N2CCCC2)c(OC)cc1C=O | -2.7% (inactive) | –
76 | O=C(COc1ccc(Cl)cc1Cl)Nc1ccc2nc3n(c(=O)c2c1)CCCC3 | -2.9% (inactive) | –
77 | CC1=NN(c2ccccc2)C(=O)/C1=C\c1c(C)[nH]n(-c2ccccc2)c1=O | -0.3% (inactive) | –
78 | Cc1ccc(C)c(N2CCN(C(=O)CCCn3c(=S)[nH]c4cc5c(cc4c3=O)OCO5)CC2)c1 | -4.3% (inactive) | –
79 | O=C1C(=Cc2cccn2-c2ccccc2)C(=O)c2ccccc21 | 50.1% (inactive) | 28.2
80 | CN(C)c1ncnc(N(C)C)c1[N+](=O)[O-] | -2.4% (inactive) | –
81 | C(=C\c1ccco1)/C1=NN(c2ccccc2)C(c2ccco2)C1 (stereo not drawn) | 81.8% (active) | –
82 | O=C(O)C(c1ccccc1)N1C(=O)/C(=C\c2ccc(-c3ccc(Br)cc3)o2)SC1=S (stereo not drawn) | 143% (inactive) | –
83 | CCc1ccc(/C=C/c2c[nH]c3ccccc23)[n+](CC)c1 | 2.5% (inactive) | –
84 | N#C/C(=C\c1ccc(-c2ccc(C(=O)O)cc2)o1)C(=O)NCC1CCCO1 (stereo not drawn) | 11.9% (inactive) | –
85 | O=C1/C(=C\c2ccc(Br)cc2)SC(=S)N1NS(=O)(=O)c1ccccc1 | 67.6% (inactive) | 0.2
86 | COc1ccc(C(=O)Nc2ccnn2C2CCN(C(=O)c3cnsn3)CC2)cc1 | -1.2% (inactive) | –
87 | O=C1NC(=S)N(C(=O)c2ccc(F)cc2)/C1=C/c1ccccc1 | 79% (inactive) | 19.2
